Measurements reported in PubChem BioAssay AID652042 (Broad Institute, 2013).
In all, about 1,100 compounds went through this assay and about 350 (32%) were called active. How the calls were made is not given here. The list is a sample of the results. Results with a measured potency or affinity are listed apart.

test: viability loss in CEM21 cells – cell-based, CellTiter-Glo luminescence, cherry-picked, cytotoxicity control for viral fusion inhibitor project, dose response (AID 652042); conditions: CellTiter-Glo ATP luminescence, 24 h; series mostly up to 35 µM

| Structure (SMILES) | activity change, negative = cytotoxicity |
| --- | --- |
| COc1ccc(S(=O)(=O)Nc2ccc3c(c2)CC(=O)N([C@H](C)CO)C[C@H](C)[C@H](CN(C)S(=O)(=O)c2cccs2)O3)cc1 | inactive |
| CC(C)CNS(=O)(=O)c1ccc(CCC(=O)N2CCN(Cc3ccc4c(c3)OCO4)CC2)cc1 | inactive |
| CN1C(=O)C2(c3ccccc31)N(C)CC(c1ccccc1)C21SC(=S)N(Cc2ccco2)C1=O (centres undefined) | inactive |
| C[C@@]12C(=O)N(Cc3ccco3)CC(=O)N1[C@H]1c3ccccc3OC[C@@H]1[C@@H]2c1ccccc1 | inactive |
| O=C(NCCCN1CCc2ccccc2C1)Nc1ccc(Cl)cc1 | inactive |
| CCCCn1c(N)c(N(CC(C)C)C(=O)c2ccc(S(=O)(=O)N(CC)c3ccccc3)cc2)c(=O)[nH]c1=O | inactive |
| NC(=O)c1sc2nccc(Nc3ccccc3)c2c1N | inactive |
| CCc1nc2ccc(C(=O)NCCN3CCNC3=O)cn2c1N(CC)Cc1cccc(Br)c1 | inactive |
| Cc1ccccc1OCC(=O)Nc1cccc(C(=O)O)c1 | inactive |
| O=C(Nc1ccc(F)cc1)C1CCCN1S(=O)(=O)c1ccc(Br)cc1 (centres undefined) | inactive |
| CC(=O)c1c(C)[nH]c(C(=O)OCC(=O)Nc2c(C)cccc2C)c1C | inactive |
| O=C(Cc1ccc(S(=O)(=O)N2CCOCC2)s1)N1CCN(S(=O)(=O)c2ccc(Cl)cc2)CC1 | inactive |
| Cc1ccc(-c2nnc(N3CCN(C(=O)COc4ccccc4)CC3)c3ccccc23)cc1 | inactive |
| Cc1cc(Cl)ccc1OCC(=O)NNC(=O)C1CSC2(C)CCC(=O)N12 (centres undefined) | inactive |
| CC(NC(=O)c1cc(S(=O)(=O)N(C)C)ccc1N1CCCC1)C1CC2CCC1C2 (centres undefined) | inactive |
| COCCCn1c(-c2ccc(S(=O)(=O)N3CCOCC3)cc2)csc1=Nc1ccccc1 | inactive |
| O=C(CCc1ccc(S(=O)(=O)N2CCOCC2)cc1)Nc1nc(COc2ccccc2)cs1 | inactive |
| O=C(CN1C(=O)c2ccccc2S1(=O)=O)N1CCc2ccccc21 | inactive |
| Clc1ccc(-c2noc(CSc3nnc(-c4ccncc4)n3-c3ccccc3)n2)cc1 | inactive |
| Cc1cccc(C)c1NC(=O)N1CCN(c2nc3ccccc3s2)CC1 | inactive |

| Structure (SMILES) | activity change, negative = cytotoxicity |
| --- | --- |
| COc1ccc(-c2nnn(CC(=O)N(Cc3cccs3)C(C)C(=O)NC3CCCC3)n2)cc1OC (centres undefined) | inactive |
| O=C(NC1CCCCC1)C(c1cccs1)N(Cc1cccs1)C(=O)c1ccco1 (centres undefined) | inactive |
| c1ccc2c(c1)OCC(CNc1ncnc3nc[nH]c13)O2 (centres undefined) | inactive |
| C[C@H](CO)N1C[C@H](C)[C@@H](CN(C)C(=O)[C@H](Cc2ccccc2)N(C)C)OCc2ccccc2-c2c(n(C)c3ccccc23)C1=O | inactive |
| C[C@H]1CN([C@@H](C)CO)C(=O)c2c(c3ccccc3n2C)-c2ccccc2CO[C@H]1CN(C)C(=O)Cc1ccccc1 | inactive |
| C[C@H](C(=O)N(C)C[C@@H]1OCc2ccccc2-c2ccccc2C(=O)N([C@@H](C)CO)C[C@H]1C)c1ccccc1 | inactive |
| COc1ccc(CNC(=O)N(C)C[C@H]2OCc3ccccc3-c3ccccc3C(=O)N([C@H](C)CO)C[C@@H]2C)cc1 | inactive |
| C[C@H]1CN([C@@H](C)CO)C(=O)c2c(c3ccccc3n2C)-c2ccccc2CO[C@H]1CN(C)C(=O)Nc1cccc(F)c1 | inactive |
| C[C@H](C(=O)N(C)C[C@@H]1OCc2ccccc2-c2ccccc2C(=O)N([C@@H](C)CO)C[C@@H]1C)c1ccccc1 | inactive |
| C[C@H]1CN([C@@H](C)CO)C(=O)c2ccccc2-c2ccccc2CO[C@@H]1CN(C)C(=O)Nc1cccc(C(F)(F)F)c1 | inactive |
| CO[C@H](C(=O)N(C)C[C@@H]1OCc2ccccc2-c2c(n(C)c3ccccc23)C(=O)N([C@H](C)CO)C[C@@H]1C)c1ccccc1 | inactive |
| CC1(C)C2CCC1(C)C(OCCNCCOC(=O)Nc1ccccc1)C2 (centres undefined) | inactive |
| CCN1C(=O)[C@H]2[C@@H](c3ccc(C)cc3)N3C(=O)N(c4cccc(Br)c4)C(=O)[C@@]3(CC)[C@H]2C1=O | inactive |
| CCN1C(=O)[C@H]2[C@@H](c3ccc(C)cc3)N3C(=O)N(c4cccc(Br)c4)C(=O)[C@@]3(CC(C)C)[C@H]2C1=O | inactive |
| C[C@H](CO)N1C[C@H](C)[C@H](CN(C)S(=O)(=O)c2cccs2)Oc2ccc(NC(=O)Cc3cn(C)c4ccccc34)cc2CC1=O | inactive |
| CCC(C)(C)NC(=O)C(NS(=O)(=O)c1cccs1)c1ccccc1 (centres undefined) | inactive |
| CC(C)OCCCNc1ncnc2c1[nH]c1ccccc12 | inactive |
| CCOC(=O)/C=C1\Nc2ccccc2SC1=O | inactive |
| CCCCCn1c(C(C)NC(=O)CCC)nc2ccccc21 (centres undefined) | inactive |
| Cn1c(=O)n(-c2cccc(Cl)c2)c(=O)c2c3c(sc21)COC(C)(C)C3 | inactive |

| Structure (SMILES) | activity change, negative = cytotoxicity |
| --- | --- |
| C=CCN([C@@H](CC(C)C)C(=O)OC)S(=O)(=O)N(CC=C)[C@@H](CC(C)C)C(=O)OC | inactive |
| CN1CCc2ccccc2Cc2[nH]c3ccccc3c2CC1 | inactive |
| Cc1sc2ncnc(N3CCN(S(=O)(=O)c4ccc(Br)cc4)CC3)c2c1C | inactive |
| Cc1ccc2nc(NC(=O)CCCC(=O)O)sc2c1 | inactive |
| Cc1cccc(NC(=O)C2CCN(S(=O)(=O)c3ccc4c(c3)OCCCO4)CC2)n1 | inactive |
| CCc1cccc(NC(=O)C2CCN(S(=O)(=O)c3ccc4c(c3)CC(C)N4C(C)=O)CC2)c1 (centres undefined) | inactive |
| Cc1ccc(Cn2nnnc2CN2CCC(c3nc4ccc(Cl)cc4[nH]3)CC2)cc1 | inactive |
| COc1ccc(CN2CCC(C)(Oc3ccc4c(c3)OCO4)C2)c2ccccc12 (centres undefined) | inactive |
| CCN(C[C@H]1N[C@@](CC)(C(=O)OC)[C@H]2C(=O)N(Cc3ccccc3)C(=O)[C@@H]12)C(=O)Nc1ccc(OC)cc1 | inactive |
| COC(=O)[C@@]1(C)[C@H]2C(=O)N(Cc3ccccc3)C(=O)[C@H]2[C@H]2CN=C(SCc3ccc(Cl)cc3)N21 | inactive |
| CCN1C(=O)[C@H]2[C@@H](c3ccc(C)cc3)N3C(=O)N(c4cccc(Cl)c4)C(=O)[C@@]3(CC)[C@H]2C1=O | inactive |
| CS(=O)(=O)N(Cc1ccc(Cl)cc1)c1ccc(C(=O)NCCSc2ccccn2)cc1 | inactive |
| CC(=O)c1c(C)[nH]c(C(=O)OCCCCN2C(=O)c3ccccc3C2=O)c1C | inactive |
| CO[C@H]1CN(C)C(=O)c2ccc(NC(=O)C3CC3)cc2OC[C@@H](C)N(C(C)=O)C[C@@H]1C | inactive |
| CO[C@H]1CN(C)C(=O)c2cc(NC(=O)C3CCOCC3)ccc2OC[C@H](C)N(Cc2nccs2)C[C@H]1C | inactive |
| COCC(=O)N1C[C@@H](C)[C@H](OC)CN(C)C(=O)c2ccc(NC(=O)c3ccc(OC)cc3)cc2OC[C@@H]1C | inactive |
| CCCC(=O)Nc1ccc2c(c1)OC[C@H](C)N(C(=O)CN(C)C)C[C@@H](C)[C@H](OC)CN(C)C2=O | inactive |
| CCC(=O)Nc1ccc2c(c1)C(=O)N(C)C[C@@H](OC)[C@H](C)CN(C(=O)CC)[C@@H](C)CO2 | inactive |
| CO[C@H]1CN(C)C(=O)c2ccc(NC(=O)Nc3cccc(F)c3)cc2OC[C@@H](C)N(C(C)=O)C[C@H]1C | inactive |
